From PubChem BioAssay AID1159580 (chemical genetic matrix, 2015)
Several values for one entry are separate records, joined by “and”; a condition that tells them apart may be missing. Equal values may be shown once. The campaign covered roughly 5,500 compounds. About 2,000 (36%) were called active. Roughly 18% stayed inconclusive and do not appear here. No stated cut-off is given here; in the data, active means normalized growth mostly below about 0.91 (no sharp cut-off); inconclusive means no clear call, values can overlap the other calls; inactive means mostly above about 0.92. This is one part of the list.

Test: chemical genetic growth profiling, strain panel (AID 1159580);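 further: tested at 20 µM; growth read once vehicle control cultures reached saturation at 30 °C; 1 = growth at the plate median or of vehicle wells; lower values mean less growth of the strain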
Conditions: S. cerevisiae deletion strains, growth OD

Measured: normalized growth

C[C@@H]1CC[C@@]2(OC1)O[C@H]1CC3C4CC[C@H]5C[C@@H](O)CC[C@]5(C)C4CC[C@]3(C)[C@H]1[C@@H]2C (stereo not given in full)
inactive: locus YAL013W, strain DEP1, hits give low values 0.985 | locus YAL021C, strain ccr4, hits give low values 1.02 | locus YAL026C, strain drs2, hits give low values 1.01 | locus YAL030W, strain snc1, hits give low values 0.994 | locus YBL061C, strain skt5, hits give low values 1 | locus YBR009C, strain hhf1, hits give low values 0.99 | locus YBR021W, strain FUR4, hits give low values 1.11 | locus YBR023C, strain chs3, hits give low values 1 | locus YBR171W, strain sec66, hits give low values 0.994 | locus YBR229C, strain ROT2, hits give low values 0.988 | locus YBR231C, strain swc5, hits give low values 0.988 | locus YBR279W, strain paf1, hits give low values 0.996 | locus YCL011C, strain gbp2, hits give low values 0.994 | locus YCL016C, strain dcc1, hits give low values 0.998 | locus YCL029C, strain bik1, hits give low values 0.978 | locus YCL061C, strain MRC1, hits give low values 0.987 | locus YCL069W, strain vba3, hits give low values 1 | locus YCR088W, strain abp1, hits give low values 0.986 | locus YDL005C, strain med2, hits give low values 0.999 | locus YDL035C, strain GPR1, hits give low values 1.02 | locus YDL040C, strain nat1, hits give low values 0.998 | locus YDL074C, strain BRE1, hits give low values 1 | locus YDL101C, strain DUN1, hits give low values 0.983 | locus YDL134C, strain PPH21, hits give low values 0.972 | locus YDL185W, strain tfp1, hits give low values 0.954 | locus YDL192W, strain arf1, hits give low values 0.978 | locus YDR001C, strain nth1, hits give low values 0.997 | locus YDR069C, strain doa4, hits give low values 0.993 | locus YDR101C, strain arx1, hits give low values 1.01 | locus YDR137W, strain rgp1, hits give low values 1 | locus YDR159W, strain sac3, hits give low values 1 | locus YDR162C, strain NBP2, hits give low values 0.994 | locus YDR195W, strain ref2 0.989 | locus YDR297W, strain sur2, hits give low values 0.988 | locus YDR318W, strain mcm21, hits give low values 0.977 | locus YDR334W, strain swr1, hits give low values 0.993 | locus YDR335W, strain msn5, hits give low values 0.996 | locus YDR388W, hits give low values 0.981 | locus YDR392W, strain spt3, hits give low values 0.981 | locus YDR502C, strain sam2, hits give low values 0.992 | locus YEL003W, strain gim4, hits give low values 0.994 | locus YEL037C, strain rad23, hits give low values 0.989 | locus YEL061C, strain CIN8 (second series), hits give low values 0.992 | locus YER015W, strain faa2, hits give low values 0.996 | locus YER016W, strain bim1, hits give low values 0.998 | locus YER110C, hits give low values 0.969 | locus YER111C, strain swi4, hits give low values 0.994 | locus YER155C, strain BEM2 (second series), hits give low values 0.977 | locus YER155C, strain BEM2, hits give low values 0.999 | locus YER167W, strain BCK2, hits give low values 0.997 | locus YFR010W, strain ubp6, hits give low values 1 | locus YGL078C, strain dbp3, hits give low values 0.956 | locus YGL086W, strain mad1, hits give low values 0.993 | locus YGL167C, strain pmr1, hits give low values 0.999 | locus YGL173C, strain kem1, hits give low values 0.998 | locus YGL227W, strain vid30, hits give low values 0.987 | locus YGL240W, strain doc1, hits give low values 1.01 | locus YGL248W, strain PDE1, hits give low values 0.988 | locus YGL253W, strain hxk2, hits give low values 1 | locus YGR135W, strain pre9, hits give low values 0.941 | locus YGR252W, strain gcn5, hits give low values 1 | locus YHR013C, strain ard1, hits give low values 0.988 | locus YHR027C, strain rpn1, hits give low values 0.992 | locus YHR030C, strain SLT2, hits give low values 0.985 and 1 | locus YHR079C, strain IRE1 (second series), hits give low values 0.987 | locus YHR079C, strain IRE1, hits give low values 0.993 | locus YHR094C, strain hxt1, hits give low values 0.97 | locus YHR129C, strain ARP1, hits give low values 0.991 | locus YHR142W, strain chs7, hits give low values 1.03 | locus YHR200W, strain rpn10, hits give low values 0.997 | locus YIL066C, strain RNR3, hits give low values 1 | locus YIL073C, strain SPO22, hits give low values 0.892 | locus YIL125W, strain kgd1, hits give low values 0.979 | locus YIR030C, strain dcg1, hits give low values 0.977 | locus YJL092W, strain hpr5, hits give low values 0.99 | locus YJL095W, strain BCK1 (second series), hits give low values 0.989 | locus YJL095W, strain BCK1, hits give low values 0.979 and 0.99 | locus YJL115W, strain asf1, hits give low values 0.976 | locus YJL129C, strain trk1, hits give low values 0.977 | locus YJL134W, strain LCB3, hits give low values 0.993 | locus YJL154C, strain vps35, hits give low values 0.99 | locus YJL164C, strain tpk1, hits give low values 0.996 | locus YJL166W, strain qcr8, hits give low values 0.989 | locus YJL168C, strain set2, hits give low values 0.977 | locus YJL187C, strain SWE1 (second series), hits give low values 0.977
